Data on 23 molecules can be found in PubChem BioAssay (NCI).

A short description of assay [1]: NCI Yeast Anticancer Drug Screen. Data for the rad50 strain (AID 155).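 Further: 0% = growth of vehicle-only cultures of the same strain.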 The conditions noted are these: S. cerevisiae rad50 strain growth inhibition; at 50.0 µM; hits give high values. Summed up:
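Relative growth inhibition (compound vs vehicle) was measured in yeast with a defined repair-gene alteration.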

The nature of assay [2]: NCI Yeast Anticancer Drug Screen. Data for the mec2-1 strain (AID 157). The following applies: S. cerevisiae mec2-1 strain, at 50.0 µM, hits give high values. Summed up: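 Cells of the genetically defined mec2-1 yeast strain are incubated with test compound. Inhibition of growth is calculated against vehicle-treated controls.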
A short description of assay [3]: NCI Yeast Anticancer Drug Screen. Data for the sgs1 mgt1 strain (AID 161).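 Further: 0% = growth of cultures given vehicle only.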 The conditions noted are these: S. cerevisiae sgs1 mgt1 strain, at 50.0 µM, hits give high values. Summed up:
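Mutant yeast exposed to compound; growth scored against vehicle-only wells.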

The nature of assay [4]: NCI Yeast Anticancer Drug Screen. Data for the cln2 rad14 strain (AID 165).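 Further: 0% = growth equal to vehicle treated cultures.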 The following applies: S. cerevisiae cln2 rad14 strain, at 50.0 µM, hits give high values. The procedure, abridged:
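The screen exposed genetically defined yeast (cln2 rad14) to test compounds and scored growth inhibition relative to vehicle-treated controls.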

Assay [5] is described as follows: NCI Yeast Anticancer Drug Screen. Data for the bub3 strain (AID 167). The conditions noted are these: S. cerevisiae bub3 mutant strain, at 50.0 µM, hits give high values. Summed up: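 Screening used yeast with an engineered genetic alteration affecting cell cycle control. Compound-exposed cultures were compared with vehicle cultures, and reduced growth was taken as inhibition.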

Assay [6] is described as follows: NCI Yeast Anticancer Drug Screen. Data for the mlh1 rad18 strain (AID 175). The conditions noted are these: S. cerevisiae mlh1 rad18 strain growth inhibition; at 50.0 µM; hits give high values. The procedure, abridged:
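Compound-treated yeast growth, normalised to vehicle controls. Strain bears defined DNA repair mutations.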

This is part of a sample that, as a whole, favours compounds with a hit. Of some 79,000 tested, about 15% had one in any assay. A number with no mark means an inactive call. Activity calls are given as the source filed them. No stated cut-off is given here; in the data, active means growth inhibition above about 70%; inactive means the rest.

In the case of `COn1nnc2ccccc21`, the growth inhibition in assay [1] is -21%; in assay [2] it was -13.8%; in assay [3] it was -19.9%; in assay [4], 5.15%; in assay [5] it was 7.9%; in assay [6] it was -18.1%.

In the case of `COc1ccc(NC(=O)C(=O)C2CNC(=O)NC2=O)c(OC)c1` (stereo not drawn), the growth inhibition was -9.2% in assay [1]; -5.8% in assay [2]; -17.6% in assay [3]; -6.65% in assay [4]; -13.1% in assay [5]; -17.3% in assay [6].

For `O=C1c2cc(Br)ccc2-c2ccc(Br)c3cccc1c23`, the growth inhibition in assay [1] is -10.6%; in assay [2] it was -20.8%; in assay [3], -6.1%; in assay [4] it was 10.3%; in assay [5], -1.05%; in assay [6] it was -20.3%.

As to `COc1ccc(CCNC(=O)Cc2cc(OCc3ccccc3)c(OC)cc2[N+](=O)[O-])cc1OC`, the growth inhibition was 36.1% in assay [1]; 8.4% in assay [2]; 25.5% in assay [3]; 0.8% in assay [4]; -4.2% in assay [5]; 6.9% in assay [6].

Consider `Nc1ncc2c(n1)SCC2`, for which the growth inhibition is -10.3% in assay [1]; -5.8% in assay [2]; -8.25% in assay [3]; -19.7% in assay [4]; -17.6% in assay [5]; -19.6% in assay [6].

As for `CCN(CC)c1ccc(S(=O)(=O)NC(=O)OC)cc1`, the growth inhibition in assay [1] was 3.55%; in assay [2], -2%; in assay [3], -0.65%; in assay [4], 3.45%; in assay [5] it was -1.25%; in assay [6], -5.5%.

For the molecule `O=C(O)c1csc(C(=O)O)c1`, the growth inhibition in assay [1] was 8.5%; in assay [2], -1.1%; in assay [3], 9.05%; in assay [4], 2.3%; in assay [5] it was 12.4%; in assay [6] it was 8.35%.

On to `CCOC1([N+](=O)[O-])c2ccccc2-c2nc3ccccc3cc21` (stereo not drawn), for which the growth inhibition in assay [1] was 96.8% (active); in assay [2], 75.5% (active); in assay [3], 74% (active); in assay [4], 63.7%; in assay [5], 78.8% (active); in assay [6], 92.4% (active).

For `CC(C)N(C(=S)[S-])C(C)C.CC(C)N(C(=S)[S-])C(C)C.[Zn]`, the growth inhibition was 96.8% (active) in assay [1]; 96.8% (active) in assay [2]; 97.8% (active) in assay [3]; 24.1% in assay [4]; 59.5% in assay [5]; 97% (active) in assay [6].

For the molecule `Cc1cccc(C)c1NC(=O)C1=NC(=S)NC(c2ccccc2)C1c1nc2ccccc2s1` (stereo not drawn), the growth inhibition in assay [1] was -5.7%; in assay [2], -19%; in assay [3] it was -15.4%; in assay [4], 10.2%; in assay [5], -0.85%; in assay [6], -1.1%.

For the molecule `CNC(=O)Nc1ccccc1`, the growth inhibition in assay [1] is 27.4%; in assay [2], -0.55%; in assay [3] it was -12.1%; in assay [4], 16.9%; in assay [5] it was -21.9%; in assay [6], 7.6%.

Turning to `Cc1c(NC(=O)Nc2c(Cl)cccc2Cl)c(=O)n(-c2ccccc2)n1C`, the growth inhibition in assay [1] is -42.8%; in assay [2], -36.3%; in assay [3] it was -15.5%; in assay [4], -10.2%; in assay [5], -29.9%; in assay [6], -39.9%.

With `CNc1nc2c(s1)c1c(O)c3c(O)c(C)c4c(c32)C(=O)C(C)(O/C=C/C(OC)C(C)C(OC(C)=O)C(C)C(O)C(C)C(O)C(C)/C=C/C=C(/C)C(=O)N1)O4` (stereo not drawn), the growth inhibition in assay [1] is 14.1%; in assay [2], 13.8%; in assay [3], 9.1%; in assay [4], 9.7%; in assay [5], 21.2%; in assay [6] it was 20.5%.

`CC1C2(c3ccccc3)C(C(=O)c3ccccc3)NC(c3ccccc3)C12c1ccccc1` (stereo not drawn): the growth inhibition in assay [1] is 46%; in assay [2], 6.35%; in assay [3] it was 28.2%; in assay [4], 18.9%; in assay [5], 2.2%; in assay [6], 34.6%.

With `CCCNC(=S)N/N=C\C(C)=N\Nc1ccc(Cl)cc1`, the growth inhibition in assay [1] was 31.4%; in assay [2], 16.2%; in assay [3], 3.15%; in assay [4] it was 36%; in assay [5], 7.5%; in assay [6], 17.2%.

On to `C[Si](C)(C)CCCn1ccc(=O)[nH]c1=O`, for which the growth inhibition in assay [1] was 45.6%; in assay [2] it was 7.45%; in assay [3] it was 27.8%; in assay [4] it was -8.15%; in assay [5] it was 29.4%; in assay [6], -26.3%.

For `CC(=O)NC(Cc1cc(I)c(OC(C)=O)c(I)c1)C(C)=O` (stereo not drawn), the growth inhibition in assay [1] was 5.45%; in assay [2] it was 7.1%; in assay [3] it was 0.7%; in assay [4] it was 14.6%; in assay [5], 4%; in assay [6], -18.4%.

With `O=C1OC(C(O)C(O)C(O)CO)C(O)C1O` (stereo not drawn), the growth inhibition in assay [1] was -9.65%; in assay [2], -29.9%; in assay [3], -11.7%; in assay [4], -40.2%; in assay [5], 28.3%; in assay [6] it was 4.65%.

For the molecule `CC(=O)CC(=O)NC(C)c1ccccc1` (stereo not drawn), the growth inhibition in assay [1] was -4.05%; in assay [2], -12.8%; in assay [3] it was -4.65%; in assay [4], -18.5%; in assay [5], -7.3%; in assay [6] it was 3.2%.

On to `CC(=O)O[C@]12CCCCC1C1(O)C(O)CCCC[C@H]12` (stereo partly drawn), for which the growth inhibition is -41.8% in assay [1]; -62.2% in assay [2]; -65.5% in assay [3]; -4.95% in assay [4]; -20.6% in assay [5]; -31.8% in assay [6].

As for `N#CCN1CCOCCOCCN(CC#N)CCOCCOCC1`, the growth inhibition in assay [1] was 3.1%; in assay [2], -0.75%; in assay [3], 5.75%; in assay [4], 19.7%; in assay [5], 7.4%; in assay [6] it was 42.1%.

Take `O=C(Nc1ccc(S(=O)(=O)N2CCCCC2)cc1)OC(c1ccccc1)c1ccccc1`: the growth inhibition in assay [1] was 38.3%; in assay [2] it was -6.6%; in assay [3] it was 27.4%; in assay [4], 15.9%; in assay [5], -11.7%; in assay [6] it was 6.05%.

As for `C=C1c2c(cc3c(c2O)c(=O)c2ccccc2n3C)OC1(C)C`, the growth inhibition in assay [1] is -31.2%; in assay [2], -36.6%; in assay [3], -23.1%; in assay [4], -24.3%; in assay [5], -25.8%; in assay [6], -25.4%.
